# Laboratory results published in the supplement of paper PMC13094657.
# Structures can show the parent of a compound that is named as a salt. ± gives the standard deviation of the averaged measurements.
# Tests used:
# MDA-MB-231 [1] = experiment: cell viability relative to vehicle unstimulated control (fraction); higher = more viable cells; conditions: pre-treatment time: 18 h then 24 h IFNg/TNF
# MDA-MB-231 [2] = experiment: kynurenine production, fold change vs DMSO IFNg/TNF control; higher = more kynurenine produced (less inhibition); conditions: pre-treatment time: 18 h then 24 h IFNg/TNF
# How it was run: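 Fold change over cytokine-stimulated vehicle wells on the same plate is the measure used for kynurenine production, averaged across duplicate plates in the first screening round. MDA-MB-231 cells, seeded 24 h beforehand at 7 × 10^4/well in 96-well plates, were pre-treated 18 h with each natural product in 0.1% DMSO and stimulated 24 h at 37°C with IFNγ (1 U/ml) and TNF (6.25 ng/ml). Supernatants were read at 492 nm following trichloroacetic acid and p-dimethylaminobenzaldehyde treatment, against 0–100 μM standards.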
# 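For cell viability relative to vehicle unstimulated control in this document: viability of the cells left after supernatant collection, read with Deep Blue dye added for 4 h, as absorbance at 570 nm minus 600 nm.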
SMILES,cell viability (MDA-MB-231 [1]),kynurenine production (MDA-MB-231 [2])
CC1(C)[C@@H](O)CC[C@]2(C)[C@H]3CC=C4[C@@H]5C[C@@]6(C)C[C@H](OC6=O)[C@]5(C)CC[C@@]4(C)[C@]3(C)CC[C@@H]12 [Wilforlide A] (compound dose: 2 uM),0.877 ± 0.047,0.834 ± 0.13
O=C(O)C1=CO[C@@H](O[C@@H]2O[C@H](CO)[C@@H](O)[C@H](O)[C@H]2O)[C@@H]2C(CO)=C[C@H](O)[C@H]12 [Deacetylasperulosidic acid] (compound dose: 10 uM),1.01 ± 0.024,1.07 ± 0.041
CC(/C=C/C=C(\C)C(=O)O)=C\C=C\C=C(C)\C=C\C=C(/C)C(=O)O [Transcrocetin meglumine salt] (compound dose: 10 uM),1.02 ± 0.038,0.737 ± 0.064
C=C1C[C@@]23CC[C@H]4[C@@](C)(CCC[C@@]4(C)C(=O)O)[C@@H]2CC[C@]1(O[C@@H]1O[C@@H](CO)[C@@H](O)[C@H](O)[C@@H]1O[C@@H]1O[C@@H](CO)[C@@H](O)[C@H](O)[C@@H]1O)C3 [Steviolbioside] (compound dose: 10 uM),0.904 ± 0.19,1.05 ± 0.44
COC(=O)C1=CO[C@@H](O[C@@H]2O[C@H](CO)[C@@H](O)[C@H](O)[C@H]2O)[C@@H]2C(CO)=CC[C@H]12 [Geniposide] (compound dose: 10 uM),0.947 ± 0.031,0.939 ± 0.023
C=C1CCC[C@]2(C)C=C3OC(=O)C(C)=C3C[C@@H]12 [Atractylenolide I] (compound dose: 10 uM),0.983 ± 0.028,0.853 ± 0.2
C[C@@H]1O[C@@H](O[C@@H]2[C@@H](O)[C@H](O[C@H]3CC[C@]4(C)[C@H]5CC=C6[C@@H]7CC(C)(C)CC[C@]7(C(=O)O[C@@H]7O[C@H](CO)[C@@H](O)[C@H](O)[C@H]7O)CC[C@@]6(C)[C@]5(C)CC[C@H]4C3(C)C)O[C@H](C(=O)O)[C@H]2O)[C@H](O)[C@H](O)[C@H]1O (compound dose: 10 uM),0.941 ± 0.015,0.932 ± 0.11
CC(=O)O[C@H]1CC(=O)OC(C)(C)[C@@H]2CC(=O)[C@]3(C)[C@H](CC[C@@]4(C)[C@@H](c5ccoc5)OC(=O)[C@H]5O[C@]543)[C@@]12C [Nomilin] (compound dose: 10 uM),1.03 ± 0.023,0.942 ± 0.087
C=C1C(=O)O[C@@H]2/C=C(\C)C[C@@H]3C=C(C[C@H](OC(=O)/C(C)=C\C)[C@@H]12)C(=O)O3 [Scabertopin] (compound dose: 10 uM),0.873 ± 0.022,0.182 ± 0.087
CC(CC(=O)C[C@](C)(O)[C@H]1CC(=O)[C@@]2(C)C3=C(C(=O)C[C@]12C)[C@@]1(C)CCC(=O)C(C)(C)[C@@H]1C[C@@H]3O)C(=O)O (stereo partly drawn) [Ganoderic acid N] (compound dose: 10 uM),1.03 ± 0.053,0.857 ± 0.12
C=C(C)C1CC=C(C)[C@@H](O)C1 (stereo partly drawn) [Carveol] (compound dose: 10 uM),1.07 ± 0.081,0.801 ± 0.38
CC1=CCC(C(C)C)=CC1 [γ-Terpinene] (compound dose: 10 uM),1.07 ± 0.036,0.75 ± 0.53
CC1(C)CC[C@]2(C(=O)O)CC[C@]3(C)C(=CC[C@@H]4[C@@]5(C)CC[C@H](O)[C@@](C)(CO)[C@@H]5CC[C@]43C)[C@@H]2C1 [Hederagenin] (compound dose: 10 uM),1.06 ± 0.2,1.07 ± 0.014
CC(C)=C/C=C1\O[C@@H]2CC(C)=CC(=O)[C@@H]2[C@]1(C)O [Bisabolangelone] (compound dose: 10 uM),0.907 ± 0.0022,0.711 ± 0.12
O=C(O)C1=CO[C@@H](O[C@@H]2O[C@H](CO)[C@@H](O)[C@H](O)[C@H]2O)[C@H]2[C@@H]1C=C[C@]2(O)CO [Monotropein] (compound dose: 10 uM),0.866 ± 0.046,0.846 ± 0.13
COC(=O)C1=CO[C@@H](O[C@@H]2O[C@H](CO)[C@@H](O)[C@H](O)[C@H]2O)[C@H]2[C@@H]1[C@H](O)C[C@]2(C)O [Shanzhiside methyl ester] (compound dose: 10 uM),1.007 ± 0.0034,0.998 ± 0.16
"CC12CCC(CC1)C(C)(C)O2 [1,8-cineole] (compound dose: 10 uM)",0.978 ± 0.067,0.913 ± 0.074
CC(C)=CCC[C@](C)(O[C@@H]1O[C@H](CO[C@@H]2O[C@@H](CO)[C@H](O)[C@H]2O)[C@@H](O)[C@H](O)[C@H]1O)[C@H]1CC[C@]2(C)[C@@H]1[C@H](O)C[C@@H]1[C@@]3(C)CC[C@H](O[C@@H]4O[C@H](CO)[C@@H](O)[C@H](O)[C@H]4O[C@@H]4O[C@H](CO)[C@@H](O)[C@H](O)[C@H]4O)C(C)(C)[C@@H]3CC[C@]12C [Ginsenoside Rc] (compound dose: 10 uM),0.9496 ± 0.0049,0.744 ± 0.044
COc1cc(C(C)=O)cc(OC)c1O [Acetosyringone] (compound dose: 10 uM),1.05 ± 0.032,0.885 ± 0.087
C[C@H](CC[C@@H](O[C@@H]1O[C@H](CO[C@@H]2O[C@H](CO)[C@@H](O)[C@H](O)[C@H]2O)[C@@H](O)[C@H](O)[C@H]1O)C(C)(C)O)[C@H]1CC[C@@]2(C)[C@@H]3CC=C4[C@@H](CC[C@H](O[C@@H]5O[C@H](CO)[C@@H](O)[C@H](O)[C@H]5O)C4(C)C)[C@]3(C)[C@H](O)C[C@]12C [Mogroside III] (compound dose: 10 uM),0.857 ± 0.018,0.997 ± 0.13
"CCCCC/C=C/C=C/C(=O)O[C@H]1C(C)=C[C@]23C(=O)[C@@H](C=C(CO)[C@@H](O)[C@]12O)[C@H]1[C@@H](C[C@H]3C)C1(C)C [3-O-(2'E,4'EDecadienoyl)ingenol] (compound dose: 10 uM)",0.9682 ± 0.0024,0.812 ± 0.086
CC1(C)CCC2(CO)C(=C3C=CC4C5(C)CCC(OC6OC(COC7OC(CO)C(O)C(O)C7O)C(OC7OC(CO)C(O)C(O)C7O)C(O)C6O)CC5C(C)(CO)CC4(C)C3(C)CC2O)C1 (stereo not drawn) [Clinodiside A] (compound dose: 10 uM),0.918 ± 0.029,1.03 ± 0.2
O[C@H]1[C@H]2c3cc4c(cc3CN3CC[C@H](C[C@@H]1O)[C@H]23)OCO4 [Dihydrolycorine] (compound dose: 10 uM),0.961 ± 0.041,0.723 ± 0.022
C=C1C(=O)[C@@]23[C@@H]4OC5O[C@@]2(O)[C@@H](O)[C@@H]2C(C)(C)CC[C@@H](O)[C@]52[C@@H]3CC[C@@H]14 [Ponicidin] (compound dose: 10 uM),0.9 ± 0.21,0.404 ± 0.15
C[C@@H]1CC[C@]2(C(=O)O)CC[C@]3(C)C(=CC[C@@H]4[C@@]5(C)C[C@@H](O)[C@@H](O)C(C)(C)[C@@H]5CC[C@]43C)[C@@H]2[C@]1(C)O [Euscaphic acid] (compound dose: 10 uM),0.933 ± 0.02,0.804 ± 0.15
CC1OC2OC3C(OCC(O)C3O)OC(=O)C34CCC(C)(C)CC3C3=CCC5C6(C)CC(O)C(OC7OC(CO)C(O)C(O)C7OC7OCC(OC(=O)CC(C)(O)CC(=O)OC1C(OC1OCC(O)C(O)C1O)C2O)C(O)C7O)C(C)(CO)C6CCC5(C)C3(C)CC4O (stereo not drawn) [Tubeimoside II] (compound dose: 10 uM),0.387 ± 0.0057,0.21 ± 0.0034
CO[C@@H]1C=C2[C@@H]3CC(C)(C)CC[C@]3(CO)[C@H](O)C[C@@]2(C)[C@]2(C)CC[C@H]3[C@](C)(CO)[C@@H](O[C@@H]4O[C@H](C)[C@H](O)[C@H](O[C@@H]5O[C@H](CO)[C@@H](O)[C@H](O)[C@H]5O)[C@H]4O)CC[C@]3(C)[C@@H]12 [Saikosaponin B4] (compound dose: 10 uM),1.12 ± 0.026,0.923 ± 0.21
C[C@H]1[C@H](OC(=O)CCC(=O)O)O[C@@H]2O[C@@]3(C)CC[C@H]4[C@H](C)CC[C@@H]1[C@@]24OO3 [Artesunate] (compound dose: 10 uM),0.909 ± 0.13,0.421 ± 0.04
C/C=C1/[C@H](O[C@@H]2O[C@H](CO)[C@@H](O)[C@H](O)[C@H]2O)OC=C(C(=O)OC)[C@H]1CC(=O)OCCc1ccc(O)c(O)c1 [Oleuropein] (compound dose: 10 uM),0.978 ± 0.075,0.733 ± 0.15
